Rows were chosen to be rich in hits. Some 1.5% of all compounds tested hit in one or more screens of this group.
NTR1 ag = NTR1 (human) agonism; P30989; NTR1-U2OS beta-arrestin-GFP spot imaging, agonist mode; activation, % at 20 µM; 330,000 tested, 0.17% active; AID 493036;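 active = activation at or above 40% of the spot to cytoplasm intensity ratio, with at least 20 cells analyzed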;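 also: 0% = DMSO without peptide and 100% = 100 nM NTR1 peptide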
Target sequence (P30989 whole entry, looked up): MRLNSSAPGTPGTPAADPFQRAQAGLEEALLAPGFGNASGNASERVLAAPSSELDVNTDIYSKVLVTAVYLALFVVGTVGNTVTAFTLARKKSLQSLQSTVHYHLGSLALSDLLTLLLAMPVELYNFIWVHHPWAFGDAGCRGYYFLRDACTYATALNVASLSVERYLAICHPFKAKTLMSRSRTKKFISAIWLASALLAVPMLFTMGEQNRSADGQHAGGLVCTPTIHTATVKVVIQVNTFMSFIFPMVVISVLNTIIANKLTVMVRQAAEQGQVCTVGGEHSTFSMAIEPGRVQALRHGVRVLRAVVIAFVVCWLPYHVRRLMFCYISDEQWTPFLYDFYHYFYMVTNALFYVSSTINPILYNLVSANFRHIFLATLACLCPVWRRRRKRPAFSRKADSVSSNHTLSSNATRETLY
V-ATPase pH = yeast V-ATPase proton transport regulation by pHLuorin; S. cerevisiae, pHLuorin cytosolic pH fluorescence; response, % at 10 µM; 350,000 tested, 0.37% active; in the data active = response mostly above about 7.3%, no sharp cut-off; inactive = mostly below about 5.4%; also: actives read high
CRFR2-BP ag = agonists of human CRF-binding protein/CRF-R2 receptor complex. HEK293 CRF-R2/CRF-BP, calcium dye fluorescence (FLIPR); percent of saturating CRF peptide response. activation, % at 13.2 µM. 350,000 tested, 0.46% active;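 active = activation of at least 50%, plus an integration ratio under a set limit after plate pattern correction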;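 also: plate controls were neutral control wells without compound for no effect and CRF at EC100 for full effect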
CRFBP-R2 block = CRF-BP/CRF-R2 complex antagonism; HEK293 CRF-R2/CRF-BP, CRF-induced calcium fluorescence; inhibition, % at 11.8 µM; 350,000 tested, 0.59% active; AID 588475;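 active = inhibition of the ligand-induced calcium signal above about 50% at the single tested concentration, limit read from the data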
NTR1 ag conf = NTR1 (human) agonism, confirmed; shares compounds with NTR1 ag; NTR1-U2OS beta-arrestin-GFP translocation imaging; activation, % at 20 µM; 480 tested, 38% active; AID 504550;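 active = mean activation at 20 µM of at least 40%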;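 also: 0% = DMSO without peptide and 100% = 100 nM NTR1 peptide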
Active calls of the source: *; / = no result shown.

SMILES	NTR1 ag	V-ATPase pH	CRFR2-BP ag	CRFBP-R2 block	NTR1 ag conf
O=[N+]([O-])c1ccc2[nH]cc(S(=O)(=O)N3CCN(c4cccc(Cl)c4)CC3)c2c1	40.7*	1.5	-0.8	-18.1	20.1
COc1ccc(C)cc1NC(=O)COC(=O)Cc1c[nH]c2ccccc12	/	3.8	-0.7	8.6	/
CCN1CCN(CCNC(=O)c2ccc(/C=C3/Sc4ccccc4N(Cc4cccc(Cl)c4)C3=O)cc2)CC1	57.7*	4.5	5.5	-7.2	27.2
CC1CCC(C(C)C)C(OCC(O)CNC(C)c2ccccc2)C1 (stereo unspecified)	40.2*	2.6	0.1	-26.1	40.8*
CCCCCOC(=O)C1=C(C)Nc2nnnn2C1c1ccccc1Cl (stereo unspecified)	57.8*	-6.0	-2.4	-20.0	14.0
CCCCNc1c(-c2ccc(OC)c(SC(C)CC)c2)nc2ccc(C)cn12 (stereo unspecified)	51.0*	-0.9	1.6	4.4	72.1*
COc1cc(C(=O)OCC(=O)NCCC2=CCCCC2)cc(OC)c1OC	-1.5	0.9	-1.7	-1.5	/
CN(C)S(=O)(=O)c1ccc(S(=O)(=O)NCc2cccs2)cc1	42.0*	-2.6	-0.8	10.1	-2.1
CS(=O)(=O)c1ccc(Cl)c(NC(=O)CN2C(=O)C3CCCCC3C2=O)c1 (stereo unspecified)	0.5	11.4	4.0	16.1	/
O=C1CC(c2ccccc2)Cc2nc3nc(C(F)(F)F)nn3cc21 (stereo unspecified)	49.2*	3.5	8.0	-26.2	0.7
COc1ccccc1/C=C\C=N\n1c(-c2ccc(Cl)cc2)n[nH]c1=S	48.6*	-1.8	-0.1	23.8	9.4
C[C@@H]1CN([C@H](C)CO)C(=O)c2cc(NS(=O)(=O)c3ccc(F)cc3)ccc2O[C@@H]1CN(C)Cc1ccc(Cl)c(Cl)c1	40.0	2.7	-0.6	-27.3	39.1
COC(=O)c1c(NC(=O)C2SC(=NC3CCCCC3)C(C(N)=O)=C2N)sc2c1CCCC2 (stereo unspecified)	42.6*	-1.0	-1.2	-23.1	16.5
COc1cc2c3nnc(-c4ccc(F)cc4)c-3cn(Cc3ccccc3)c2cc1OC	49.0*	5.7	-3.7	3.9	83.7*
CC(C)c1nnc2c(N(C)S(=O)(=O)c3ccccc3)nc3ccccc3n12	0.2	2.0	-1.4	0.2	/
CCCCCc1cc(=O)oc2c(C(CCN3CCCC(C)C3)c3ccc(N(C)C)cc3)c(OC)cc(OC)c12 (stereo unspecified)	51.2*	-8.8	0.7	-14.2	53.2*
Cc1nn(-c2ccccc2)c(C)c1C(=O)N1CCN(S(=O)(=O)c2ccccc2)CC1	4.1	-0.8	-1.1	-10.4	/
O=C(COC(=O)/C=C/C(=O)OCC(=O)NC12CC3CC(CC(C3)C1)C2)NC12CC3CC(CC(C3)C1)C2	85.1*	2.9	7.1	-3.8	40.2*
COc1ccc(NC(=O)COC(=O)CCOc2ccccc2C)cc1Cl	0.8	-3.1	2.8	-16.3	/
CSc1ncc(Cl)c(C(=O)Nc2cccc(Cl)c2)n1	1.8	2.0	-1.6	2.6	/
COc1ccc(N/N=C(/C#N)S(=O)(=O)c2nsc(C)c2C#N)cc1	1.1	-3.8	-2.8	10.2	/
CCOC(=O)C1CCCN(C(=O)C2CCN(S(=O)(=O)c3c(C)noc3/C=C/c3ccccc3F)CC2)C1 (stereo unspecified)	1.6	-2.3	3.2	-1.5	/
Cc1nc(SCC(=O)Nc2nc3ccccc3s2)c(C#N)c(C)c1C	0.4	-0.1	-1.0	-7.9	/
COc1cc2c(cc1OC)C(SC)=NC(C)(C)C2	48.3*	2.5	-0.5	22.0	80.3*
CCCCCCN1CC(=O)N2Cc3[nH]c4ccccc4c3C[C@H]2C1=O	2.3	12.5	4.7	-1.4	/
SMILES	NTR1 ag	V-ATPase pH	CRFR2-BP ag	CRFBP-R2 block	NTR1 ag conf
COC(=O)c1c(NC(=O)COC(=O)c2ccc(O)cc2)sc2c1CCCCC2	42.9*	/	0.8	-11.0	32.6
Cc1ccc(OCc2nc(-c3cccs3)no2)c([N+](=O)[O-])c1	1.3	0.5	-0.2	18.3	/
Cc1cccc(N2CCN(C(=O)C3CCN(c4ncnc5c4nc4n5CCCCC4)CC3)CC2C)c1 (stereo unspecified)	54.7*	-4.0	-2.7	-7.2	31.3
COC(=O)C1=C(C)NC(=O)NC1c1ccc(N2CCC(c3ccccc3)=N2)cc1 (stereo unspecified)	1.2	1.5	-0.8	-19.9	/
Cc1cc(C)c2c(N)c(C(=O)c3ccc(Cl)cc3)sc2n1	5.6	-3.1	0.5	19.2	/
Cc1ccc(S(=O)(=O)N(CCCO)CC(O)CON=C2c3ccccc3-c3ccccc32)cc1 (stereo unspecified)	46.7*	-0.4	2.5	-9.3	21.5
COc1ccc(Cn2cc3c(-c4ccc(F)cc4)nnc-3c3cc(OC)c(OC)cc32)cc1	45.5*	-0.5	6.6	7.3	78.3*
COc1cc(/C=C/C(=O)OCC(=O)NCCc2ccc(S(N)(=O)=O)cc2)ccc1OCC#N	0.9	6.4	-0.7	-0.7	/
Cc1[nH]c2ccccc2c1/C=N/Nc1ccccc1[N+](=O)[O-]	40.3*	0.9	-0.3	4.6	9.9
COc1cc(CNCCc2ccccc2)cc(Cl)c1OCc1ccccc1	61.2*	-4.9	-0.3	-6.9	6.2
Cn1cc([N+](=O)[O-])c(C(=O)Nc2nc(-c3ccc(Cl)cc3)cs2)n1	49.3*	-6.2	0.9	16.6	71.3*
CCOC(=O)CN1C(=O)S/C(=C/c2ccc3c(c2)n(C)c(=O)n3C)C1=O	0.0	-1.7	-2.3	26.7	/
CCNC(=O)/C(C#N)=C/c1c(N2CCN(c3ccccc3)CC2)nc2c(C)cccn2c1=O	7.3	0.9	-0.7	25.4	/
COCCCn1c(=NC(=O)c2ccccc2)c(C#N)cc2c(=O)n3cccc(C)c3nc21	49.5*	-1.5	5.4	-1.7	19.5
COc1ccc(/C=C/C(=O)c2ccc(C)c([N+](=O)[O-])c2)cc1O	43.1*	0.2	-4.1	-118.2	25.1
COc1cccc(/C=C/C(=O)c2ccc(C)c([N+](=O)[O-])c2)c1	66.3*	-0.4	0.6	-31.2	1.6
CCOc1ccc(C(=O)NCCN2CCCCC2)c(OCC)c1	0.8	-0.3	-0.3	0.1	/
C=CCNc1nc(C(=O)OCC(=O)N(Cc2ccccc2)C(C)C)cs1	0.1	-5.0	2.0	-0.1	/
COC(=O)C1=C(C)Nc2nnnn2C1c1ccccc1Cl (stereo unspecified)	0.6	9.4	-1.8	4.2	/
O=C(CN1CCN(C(=O)CN2C(=O)NC3(CCCC3)C2=O)CC1)Nc1cccc(F)c1	-1.9	-1.2	-0.4	-1.5	/
Cc1ccc2c(c1)[nH]c1c(N3CCN(Cc4ccccc4)CC3)ncnc12	56.2*	3.2	-0.7	-18.7	7.7
COc1ccc(-c2nnn(Cc3ccccc3)n2)cc1OC	0.1	-3.3	-0.2	-2.1	/
C=CCN(C(=O)CCC(=O)Nc1cc(C)on1)C(C(=O)NC(C)(C)C)c1ccc(OC)cc1 (stereo unspecified)	0.1	3.1	0.5	11.9	/

Source: PubChem BioAssay
